From PubChem
A selection: hits, their analogues and other compounds. The true share with any hit is near 20%.
Shiga inhibitor = blocks Shiga toxin action in Vero cells; 290,000 compounds, 9.2% hits; AID 2315; Vero cells, Shiga toxin protein synthesis inhibition reporter; inhibition, % at 38.7 µM; in the data active = inhibition mostly above about 28%, no sharp cut-off; inactive = mostly below about 43%; also: 0% is about no effect
HCMV inh = human cytomegalovirus inhibition. HFF cells, HCMV-luciferase reporter, 72 h; hits give low values. activity change, negative = inhibition, % at 57.5 µM. 410,000 compounds, 4.5% hits; in the data active = activity change below about -60%; inconclusive = no clear call, values can overlap the other calls; inactive = above about -39%; also: % is scaled to controls: 0 for no effect and ±100 for the full control effect
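After 16 h attachment at 37C, HFF cells received test compound and HCMV-luciferase (1 PFU/cell); reporter luminescence read 72 h later, data normalized against buffer-only and known inhibitor Salinomycin.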
Pf growth 48h = P. falciparum growth inhibition at 48 hours (one generation); P. falciparum luciferase growth in erythrocytes, 48 h; Potency, µM (series often up to 28.7 µM), inactives show at the top dose activity change, negative = inhibition, hits mostly inhibitors; 310,000 compounds, 5.9% hits; also: potency is read from the fitted curve at half-maximal effect; % is scaled to controls: 0 for no effect and ±100 for the full control effect
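Growth was read as firefly luciferase luminescence after a 48 h, 37 C, 5% CO2 exposure of compounds to reporter-bearing P. falciparum cultures (0.1% parasitemia, 2% hematocrit final) in Albumax-supplemented RPMI 1640.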
Cycloheximide cs = counter-screen for Shiga toxin inhibitors: cycloheximide protein synthesis inhibition; cell reporter, cycloheximide protein synthesis inhibition counterscreen; max response, %; 300,000 compounds, 12% hits; AID 2314; in the data active = max response mostly above about 13%, no sharp cut-off; inactive = mostly below about 14%; also: read at 38.3 µM for the half of the compounds with a filed dose; 0% is about no effect
Pf growth 96h = inhibits malaria parasite growth, 96 h | P. falciparum luciferase reporter growth, 96 h | 320,000 compounds, 6.9% hits | Potency, µM (series often up to 28.7 µM), for inactives: at the top dose activity change, negative = inhibition, actives largely listed as inhibitors; also: potency is read from the fitted curve at half-maximal effect; % is scaled to controls: 0 for no effect and ±100 for the full control effect
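Delayed-death screen, second-generation endpoint: infected erythrocytes, 2% hematocrit, 0.05% parasitemia final; 96 hours at 37 C, 5% CO2; luciferase detection reagent; luminescence decrease equals reduced growth.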
* = called active by the depositor; i = inactive; ? = inconclusive; · = no result given. Unless noted, calls follow the shape of the dose curve; as a rule, active = well fitted inhibition curve with a large enough effect; inconclusive = small, poorly fitted or top-dose-only effect, or another doubt; inactive = no such curve, though single readings can be large or run the other way.

SMILES	Shiga inhibitor	HCMV inh	Pf growth 48h	Cycloheximide cs	Pf growth 96h
CCOC(=O)c1c(-c2ccc(C)cc2)csc1NC(=S)NC(=O)c1ccccc1	10	?	10µM*	-1	7.4µM*
Cc1ccc(C(=O)Nc2ccncc2)o1	-1	-37	6%	-2	·
COCCCNC(=O)c1c(N)n(-c2ccc3c(c2)OCO3)c2nc3ccccc3nc12	20	-28	6.6µM*	9	11%
CCOC(=O)C(=O)N(C)c1c(CC)nc2c(OCc3ccccc3)cccn12	·	8	·	·	·
CC1CCCCC1NC(=O)/C=C/c1nc2ccccc2s1 (configuration not stated)	76	-12	4%	30*	?
Fc1ccc(OCc2nc3ccccc3s2)cc1	114*	20	i	52*	?
CCN(CC)C(=O)C1=C(C)N(Cc2ccc(OC)cc2)C(=O)C(CC(=O)NC2CC2)C1 (configuration not stated)	·	9	·	·	·
O=[N+]([O-])c1c(Nc2ccc(O)cc2)cc(Cl)c2nonc12	-6	-100*	·	-8	-24%
Cc1cccc(C)c1Nc1c(-c2ccccc2F)nc2ccccn12	·	-3	·	·	·
CC(C)NC(=O)c1ccc(N(Cc2ccc(Cl)cc2)S(C)(=O)=O)cc1	-6	17	-1%	-4	10µM*
CCc1ccc(CN(C)C(=O)c2cc(COc3ccc(-n4cncn4)cc3)on2)cc1	45	-18	3%	19*	5%
COc1cccc(NC(=O)NCCC2=CCCCC2)c1	74*	-15	34%	19*	?
Cc1cc(N2C(=O)C(=O)/C(=C(/O)c3ccc(F)cc3)C2c2cccc(Br)c2)no1 (configuration not stated)	-3	0	10%	1	-8%
CCOC(=O)c1cccc(P(=O)(C(C)(C)C)C(C)(C)C)c1	15	-16	-12%	-1	-29%
CCN(CC)C(=O)CN1C(=O)NC2(CCc3ccccc3C2)C1=O (configuration not stated)	-17	-7	-17%	-1	13%
Cc1nc2c(o1)C(=O)c1ccccc1C2=Nc1ccccc1	·	-100*	·	·	·
CS(=O)(=O)N(CC(=O)NCCc1ccccc1)c1cc(C(F)(F)F)ccc1Cl	·	5	·	·	·
CN(C)S(=O)(=O)c1ccc(NC=O)cc1	-5	23	18%	-1	-5%
Cc1ccc2nc(-c3ccc(NC(=S)NCCC(C)C)cc3)sc2c1	·	122	·	·	·
O=C(Nc1cc(Cl)ccc1Oc1ccccc1)c1cnccn1	-8	31	·	-3	?
O=C(CCCN1C(=O)/C(=C/c2ccccc2Cl)SC1=S)NNC(=O)c1ccccc1	-11	?	?	-8	1.9µM*
C=CCn1c(O)c(C(CC)=Nc2cccc(C(=O)O)c2)c(=O)[nH]c1=O	76*	-18	39%	76*	7%
CC(=O)O[C@@]1(C)C[C@@H](O)[C@]2(O)C=CO[C@@H](O[C@@H]3O[C@H](CO)[C@@H](O)[C@H](O)[C@H]3O)[C@@H]21	·	?	31%	·	40%
Cc1ccc(OCC(=O)Nc2nnc(SCc3cc(=O)n4cc(C)ccc4n3)s2)cc1	·	-7	·	·	·
CC(C)Cc1nn2cc(-c3cccc(Br)c3)nc2s1	·	-39	·	·	·
SMILES	Shiga inhibitor	HCMV inh	Pf growth 48h	Cycloheximide cs	Pf growth 96h
CCCOc1cccc(C(=O)Nc2cccc3ncccc23)c1	-7	-26	-3%	-1	?
CCOC(=O)[C@]12CCC=C1N(Cc1ccccc1)C(=O)[C@H](CC(=O)NCc1ccccc1)C2	·	9	·	·	·
Fc1ccc(/C=N/Nc2nc3ccccc3[nH]2)cc1F	118*	36	0.66µM*	36*	0.52µM*
O=C(Nc1ccccc1Cl)c1ccc(-c2ccccn2)s1	64*	115	158%	49*	50%
Cc1ccc[n+](CC(=O)c2ccccc2)c1	15	·	18%	4	-10%
Cc1cc(N2CCN(C(c3ccccc3)c3ccccc3)CC2)n2ncnc2n1	-14	-97*	-22%	0	-21%
O=C(NCc1cccc(Cl)c1)NCc1noc2ccccc12	·	3	·	·	·
Cc1cc(C)c(NC(=O)COC(=O)C2=COCCO2)c(C)c1	·	-17	·	·	·
CC(=O)N1c2ccc(S(=O)(=O)N3CCCCCC3)cc2CC1C(=O)NCc1ccc(Cl)cc1 (configuration not stated)	·	15	·	·	·
COc1ccc(C(=O)NN(C)c2nc(C(F)(F)F)nc3ccccc23)cc1	-9	-99*	?	3	?
CN(C)c1ccc(N=Cc2nc(-c3ccccc3)oc2OC(=O)c2cccc(Cl)c2)cc1	71*	64	182%	68*	212%
